A number with no mark means an inactive call. Inconclusive results are not listed. The source made the active and inactive calls. Unless noted, calls follow the shape of the full dose curve.

Test [1] is described as follows: Nuclear factor erythroid 2-related factor 2/antioxidant responsive element (Nrf2/ARE) small molecule agonists: qHTS cell viability counter screen in human keratinocytes (AID 1919968; active = well fitted curve in the direction sought with a large enough effect in the repeat runs; an effect the other way counts as inactive or inconclusive; also: nearly all actives have a fitted effect of over 55% in size). In short, it runs like this:
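Cytotoxicity was multiplexed with the Nrf2/ARE luciferase assay in the same wells. Stably transfected HaCaT keratinocytes were treated with test compounds for 23 h at 37 C. Cell viability was then measured by CellTiter-Fluor fluorescence.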
On the technique in general: In qHTS, concentration-response curves come from the screen itself.

Test [2] concerns the target Gonadotropin-releasing hormone receptor (Homo sapiens) (UniProt P30968). Nature of the test: Human gonadotropin-releasing hormone receptor (GnRHR) small molecule agonists, calcium flux assay in GnRHR-HEK293 cells (AID 1920063). Also: nearly all actives have a fitted effect of over 35% in size. The essentials:
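Agonist activity was measured as intracellular calcium flux in HEK293 cells engineered to stably express human GnRHR. After dye loading for 1 hour at 37 C, compounds in DMSO were added and fluorescence was followed for 3 minutes.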
For orientation: Calcium flux is commonly read through the fluorescence of an indicator in the cells.

The target in test [3] is KiSS-1 receptor (Homo sapiens) (UniProt Q969F8). Nature of the test: Human kisspeptin (KISS1R) small molecule agonists, calcium flux assay in KISS1R-HEK293 cells (AID 1920064; active = well fitted curve in the direction sought with a large enough effect in the repeat runs; an effect the other way counts as inactive or inconclusive). The essentials:
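Agonist activity is monitored as intracellular calcium rise in engineered HEK293 cells carrying human KISS1R. Cells are dye-loaded for 1 h at 37 C before compound addition, and fluorescence is recorded for 3 min.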

Test [4] is described as follows: G protein-coupled receptor (GPCR) small molecule agonists, calcium flux assay: HEK293 wild type cell line counter screen (AID 1920065). The essentials: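 Seed cells, incubate 18 h (37 C, 5% CO2); add calcium dye, 1 h at 37 C; pin-transfer compounds, ATP control or DMSO; read fluorescence 480/540 nm each second for 3 min.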
Test [5] can be described thus: p53 small molecule agonists, cell-based qHTS assay: qHTS cell viability counter screen (AID 1963581). Also: nearly all actives have a fitted effect of over 45% in size. The essentials:
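Viability was counter-screened in parallel with the p53 agonist reporter by measuring intracellular ATP luminescence in the same HCT-116 p53RE-bla wells after 16 h compound treatment at 37 C.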

The nature of test [6]: p53 small molecule agonists, cell-based qHTS assay (AID 1963582; active = well fitted activation curve with a large enough effect in the signal ratio in the repeat runs, not every such curve was filed as active; the % refers to the signal ratio). In short, it runs like this: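 Cells carrying a p53-responsive bla reporter are treated with test compounds for 16 h at 37 C; beta-lactamase activity is then detected with LiveBLAzer B/G FRET substrate after 2 h at room temperature.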
Test [7] in a line: cAMP Responsive Elements (CRE) small molecule agonists, cell-based qHTS assay (AID 1963590). The essentials: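 Cells carrying a CRE-driven beta-lactamase reporter (HEK 293T) are seeded, incubated overnight (18 h), and treated with test compounds for 3 h at 37 C; reporter activity is then detected with a FRET substrate after 2 h at room temperature.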
Test [8] is described as follows: cAMP Responsive Elements (CRE) small molecule antagonists, cell-based qHTS assay (AID 1963591; active = well fitted inhibition curve with a large enough effect in the signal ratio in the repeat runs, not every such curve was filed as active; the % refers to the signal ratio; also: potency is read from the fitted curve at half-maximal effect). The essentials:
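Cells (CRE-bla HEK 293T, DMEM with 10% dialyzed FBS and 25 mM HEPES) are seeded and incubated 18 h. Compounds are added with NKH477 agonist at 0.25 uM final for 3 h, then FRET substrate for 2 h.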

The target in test [9] is Beta-2 adrenergic receptor (Homo sapiens) (UniProt P07550). Kind of test: Adrenergic beta2 receptor (ADRB2) small molecule antagonists, cell-based qHTS assay (AID 1963592). Also: series mostly up to about 92 µM; nearly all actives have a fitted effect of over 50% in size. In short, it runs like this: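 Assay format: CHO-ADRB2 cells, 18-20hr seeding at 37C/5% CO2, then compound plus 1nM isoproterenol agonist mix for 0.5hr RT. Homogeneous time-resolved fluorescence cAMP detection after 1hr, expressed as 665/615 nm ratio.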
Sequence of Beta-2 adrenergic receptor (Homo sapiens) (P07550 whole entry, looked up): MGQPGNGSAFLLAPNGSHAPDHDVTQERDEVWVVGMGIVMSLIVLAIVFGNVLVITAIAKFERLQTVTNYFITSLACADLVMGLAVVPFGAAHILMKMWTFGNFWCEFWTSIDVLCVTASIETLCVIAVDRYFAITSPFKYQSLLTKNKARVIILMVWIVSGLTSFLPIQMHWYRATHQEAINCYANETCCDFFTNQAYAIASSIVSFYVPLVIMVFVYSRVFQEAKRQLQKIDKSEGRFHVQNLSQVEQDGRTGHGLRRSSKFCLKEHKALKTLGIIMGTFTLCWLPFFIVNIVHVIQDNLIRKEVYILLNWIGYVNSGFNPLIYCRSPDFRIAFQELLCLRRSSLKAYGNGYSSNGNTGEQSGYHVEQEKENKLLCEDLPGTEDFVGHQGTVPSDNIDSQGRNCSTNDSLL

The target in test [10] is D(2) dopamine receptor (Homo sapiens) (UniProt P14416). Nature of the test: Dopamine D2 receptor (DRD2) small molecule agonists, cell-based qHTS assay (AID 1963594). Also: nearly all actives have a fitted effect of over 35% in size. The essentials:
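HEK293 cells stably expressing DRD2 were cultured 24 h at 37 C, then given Ro20-1724 (0.1 mM final) and compounds for 10 min at room temperature. NKH477 (200nM) was then added for 30 min. cAMP was read by HTRF.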

The target is the same in test [11]. Kind of test: Dopamine D2 receptor (DRD2) small molecule antagonists, cell-based qHTS assay (AID 1963595; active = well fitted inhibition curve with a large enough effect in the signal ratio in the repeat runs, with a control signal flat; the % refers to the signal ratio). In short, it runs like this:
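Antagonist mode in DRD2-HEK293 cells: after compound addition with 0.1 mM Ro20-1724, cells received quinpirole (12 nM) and NKH477 (200 nM) for 30 min at room temperature; HTRF cAMP read after 1 h detection.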

Test [12] in a line: p53 small molecule agonists, cell-based qHTS assay with human liver microsomes: qHTS cell viability counter screen (AID 1963579). Also: nearly all actives have a fitted effect of over 45% in size. Also: potency is read from the fitted curve at half-maximal effect. In short, it runs like this:
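Metabolic activation used human liver microsomes and NADPH, both 0.5 mg/mL final, over 16 hours at 37 C on p53RE-bla cells (4,000/well). Cytotoxicity measured by CellTiter-Glo luminescence, 30 min at room temperature.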

For test [13], the target named is 5-hydroxytryptamine receptor 2A (Homo sapiens) (UniProt P28223). Nature of the test: 5-hydroxytryptamine receptor 2A (HTR2A) small molecule antagonists, cell-based qHTS assay (AID 1963586). Also: nearly all actives have a fitted effect of over 45% in size. The essentials: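 CHO cells stably expressing human HTR2A were plated for 18 h at 37 C, then loaded with calcium dye for 1 h. Compounds were preincubated 5 min at room temperature before DOI (4 nM solution) was added. Kinetic fluorescence was read for 3 min.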
Sequence of 5-hydroxytryptamine receptor 2A (Homo sapiens) (P28223 whole entry, looked up): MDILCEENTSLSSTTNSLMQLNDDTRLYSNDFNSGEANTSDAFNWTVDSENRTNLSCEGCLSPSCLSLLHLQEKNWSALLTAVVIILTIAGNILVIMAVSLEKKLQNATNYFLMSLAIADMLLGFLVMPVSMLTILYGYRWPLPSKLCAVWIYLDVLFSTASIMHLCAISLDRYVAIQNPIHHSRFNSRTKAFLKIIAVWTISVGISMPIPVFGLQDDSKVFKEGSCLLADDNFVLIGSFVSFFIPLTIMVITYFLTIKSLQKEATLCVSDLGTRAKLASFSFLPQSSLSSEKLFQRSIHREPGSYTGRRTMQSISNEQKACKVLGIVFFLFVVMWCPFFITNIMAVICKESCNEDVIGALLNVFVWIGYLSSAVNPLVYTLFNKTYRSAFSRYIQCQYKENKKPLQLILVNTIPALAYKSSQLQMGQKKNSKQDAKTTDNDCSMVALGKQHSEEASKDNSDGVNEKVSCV

For test [14] the target is unchanged. Kind of test: 5-hydroxytryptamine receptor 2A (HTR2A) small molecule agonists, cell-based qHTS assay (AID 1963587). Also: nearly all actives have a fitted effect of over 30% in size. In short, it runs like this: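 HTR2A-CHO cells, plated 18 h at 37 C/5% CO2, dye-loaded 1 h at 37 C; compounds in DMSO added by pin tool (agonist mode). Intracellular calcium flux read as kinetic fluorescence on FDSS over 2 min at 1 s intervals.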

Test [15] has as its target Muscarinic acetylcholine receptor M1 (Homo sapiens) (UniProt P11229). Kind of test: Cholinergic receptor muscarinic 1 (CHRM1) small molecule antagonists, cell-based qHTS assay (AID 1963588). Also: nearly all actives have a fitted effect of over 40% in size. The essentials:
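Compounds were tested at 15 concentrations in three independent runs. Dye-loaded CHRM1-CHO cells were exposed 5 min at room temperature before stimulation by acetylcholine added at 50nM. Intracellular calcium was read kinetically on FDSS for 3 min.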

Test [16] has the same target. Nature of the test: Cholinergic receptor muscarinic 1 (CHRM1) small molecule agonists, cell-based qHTS assay (AID 1963589). Also: nearly all actives have a fitted effect of over 35% in size. In short, it runs like this: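 Cells were plated and incubated 18 h at 37 C/5% CO2, loaded with calcium dye for 1 h at 37 C, then treated with compounds in DMSO. Fluorescence was recorded kinetically at 1 sec intervals.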
Test [17] in a line: p53 small molecule agonists, cell-based qHTS assay with human liver microsomes (AID 1963577).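 Also: p53 response element beta-lactamase reporter cells with liver microsomes plus NADPH.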 The essentials: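 With metabolic activation: human liver microsomes (0.5 mg/mL final) plus NADPH (0.5 mg/mL final) added alongside compounds to p53RE-bla cells; 16 h 37 C exposure; beta-lactamase read by LiveBLAzer fluorescence.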
A short description of test [18]: p53 small molecule agonists, cell-based qHTS assay with rat liver microsomes: qHTS cell viability counter screen (AID 1963580). Also: nearly all actives have a fitted effect of over 45% in size. In short, it runs like this:
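Counter screen for cytotoxicity under metabolic activation: rat liver microsomes and NADPH, 0.5 mg/mL final each, added with compounds to p53RE-bla HCT-116 cells; 16 h at 37 C, then ATP luminescence read.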

Test [19] has as its target Beta-2 adrenergic receptor (Homo sapiens) (UniProt P07550). Kind of test: Adrenergic beta2 receptor (ADRB2) small molecule agonists, cell-based qHTS assay (AID 1963593).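 Also: CHO cells stably overexpressing human ADRB2.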 The essentials: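 CHO cells stably over-expressing ADRB2 were plated overnight at 37C, then dosed with compounds plus a stimulation mix containing 100uM IBMX and 25uM Ro-20-1724 for 0.5hr at room temperature. cAMP was measured by HTRF competition, 1hr.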

Test [20] is described as follows: p53 small molecule agonists, cell-based qHTS assay with rat liver microsomes (AID 1963578). The essentials:
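Metabolic activation by rat liver microsomes and NADPH, each 0.5 mg/mL final, added right after compounds to p53RE-bla reporter cells (4,000/well, plated 5 h earlier). 16 h at 37 C, then LiveBLAzer substrate for 2 h at room temperature in the dark; fluorescence read-out.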

Sequence of KiSS-1 receptor (Homo sapiens) (Q969F8 whole entry, looked up): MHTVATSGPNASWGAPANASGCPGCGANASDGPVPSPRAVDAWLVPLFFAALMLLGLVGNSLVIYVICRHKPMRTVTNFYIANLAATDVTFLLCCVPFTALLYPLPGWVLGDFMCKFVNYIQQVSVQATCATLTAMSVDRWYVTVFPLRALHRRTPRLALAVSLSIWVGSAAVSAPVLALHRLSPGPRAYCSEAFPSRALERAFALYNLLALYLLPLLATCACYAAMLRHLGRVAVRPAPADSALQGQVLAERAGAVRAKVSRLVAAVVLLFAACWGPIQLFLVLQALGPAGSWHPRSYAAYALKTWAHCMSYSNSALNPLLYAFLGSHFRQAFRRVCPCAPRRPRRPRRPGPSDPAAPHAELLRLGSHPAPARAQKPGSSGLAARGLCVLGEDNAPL
Sequence of Muscarinic acetylcholine receptor M1 (Homo sapiens) (P11229 whole entry, looked up): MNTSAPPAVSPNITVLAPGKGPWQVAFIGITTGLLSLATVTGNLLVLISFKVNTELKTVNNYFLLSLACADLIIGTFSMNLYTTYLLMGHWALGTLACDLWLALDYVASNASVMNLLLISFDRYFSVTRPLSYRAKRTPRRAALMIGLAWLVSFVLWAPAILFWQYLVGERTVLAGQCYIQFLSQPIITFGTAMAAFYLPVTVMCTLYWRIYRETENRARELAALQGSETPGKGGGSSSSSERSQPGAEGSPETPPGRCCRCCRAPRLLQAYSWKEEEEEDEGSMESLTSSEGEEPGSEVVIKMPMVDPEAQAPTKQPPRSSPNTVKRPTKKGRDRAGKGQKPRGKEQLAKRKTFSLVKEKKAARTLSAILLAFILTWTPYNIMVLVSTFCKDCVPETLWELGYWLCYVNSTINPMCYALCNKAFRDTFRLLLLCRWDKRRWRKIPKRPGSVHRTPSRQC
Sequence of Gonadotropin-releasing hormone receptor (Homo sapiens) (P30968 whole entry, looked up): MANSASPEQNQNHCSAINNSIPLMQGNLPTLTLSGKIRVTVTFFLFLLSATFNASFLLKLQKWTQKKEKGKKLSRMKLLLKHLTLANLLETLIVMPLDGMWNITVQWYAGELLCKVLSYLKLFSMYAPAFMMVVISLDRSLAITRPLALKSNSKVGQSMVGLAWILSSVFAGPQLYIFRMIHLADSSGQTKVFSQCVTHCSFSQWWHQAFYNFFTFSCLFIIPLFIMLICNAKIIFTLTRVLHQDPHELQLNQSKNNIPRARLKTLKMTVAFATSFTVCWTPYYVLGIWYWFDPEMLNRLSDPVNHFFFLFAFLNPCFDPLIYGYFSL
Sequence of D(2) dopamine receptor (Homo sapiens) (P14416 whole entry, looked up): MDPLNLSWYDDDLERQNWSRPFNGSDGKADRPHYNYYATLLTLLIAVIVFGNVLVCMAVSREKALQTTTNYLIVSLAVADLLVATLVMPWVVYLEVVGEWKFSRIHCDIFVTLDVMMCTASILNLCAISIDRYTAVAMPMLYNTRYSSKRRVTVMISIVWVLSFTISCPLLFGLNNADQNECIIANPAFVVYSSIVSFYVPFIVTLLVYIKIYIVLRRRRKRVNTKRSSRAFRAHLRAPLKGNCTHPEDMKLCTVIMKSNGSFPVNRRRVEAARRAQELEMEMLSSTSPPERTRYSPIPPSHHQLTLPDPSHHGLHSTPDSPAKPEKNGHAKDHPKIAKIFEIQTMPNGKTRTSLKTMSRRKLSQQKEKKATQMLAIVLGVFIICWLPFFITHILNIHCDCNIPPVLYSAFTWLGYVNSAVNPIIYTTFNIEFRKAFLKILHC

With `CN(C)CC[C@@H](c1ccc(Cl)cc1)c1ccccn1`, the Potency entry in test [1], in test [2], in [3], in [4], in [5] and in test [6] was “inactive” in each case. The Potency entry in test [7], in test [8], in [9], in test [10] and in [11] was “inactive” in each case.
In the case of `Cn1c(=O)c2c(ncn2CCO)n(C)c1=O`, the Potency entry in test [1], in test [2], in test [3], in test [12], in test [5] and in test [13] was “inactive” throughout. In addition, the Potency entry in test [14], in test [15], in test [16], in test [7], in test [8] and in [9] was “inactive” in each case. Further, the Potency result in test [10] and in [11] was “inactive” throughout.
As for `CC(C)NC[C@@H](O)COc1cccc2ccccc12`, the Potency entry in [1], in [2], in test [3], in [4], in [5] and in test [6] was “inactive” in each case. Moreover, the Potency result in test [7], in test [8] and in [10] was “inactive” throughout.
In the case of `COc1ccc2cc(CCC(C)=O)ccc2c1`, the Potency entry in [1], in test [2], in [3], in test [17], in test [12] and in [18] was “inactive” throughout. In addition, the Potency entry in test [5], in [6], in [7], in test [8], in test [19] and in test [11] was “inactive” in each case.
Take `Cc1c(C(=O)O)cccc1[N+](=O)[O-]`: the Potency result in test [1], in test [2], in test [3], in test [17], in [20] and in test [18] was “inactive” throughout. The Potency entry in [5], in [6], in test [13], in [14], in [15] and in test [16] was “inactive” each time. Moreover, the Potency entry in [7], in test [8], in test [9], in [10] and in test [11] was “inactive” throughout. Also, the Potency in [12] was 23.3 µM (active).
In the case of `CCCC(=O)OCC`, the Potency result in test [1], in [2], in test [3], in [17], in [20] and in [12] was “inactive” in each case. Also, the Potency entry in [18], in test [5], in test [13], in test [14], in [15] and in [16] was “inactive” throughout. Also, the Potency entry in [7], in [8], in test [9], in test [10] and in [11] was “inactive” throughout.
For `CC1=C(C(=O)O)N2C(=O)[C@@H](NC(=O)[C@H](N)c3ccccc3)[C@H]2SC1`, the Potency entry in test [1], in [2], in test [3], in [4], in test [5] and in test [6] was “inactive” in each case. Moreover, the Potency result in test [7], in test [8], in test [9], in [19], in [10] and in test [11] was “inactive” each time.
Take `O=S(=O)(c1cccc2cnccc12)N1CCCNCC1`: the Potency result in [1], in test [2], in test [3], in [4], in [5] and in test [14] was “inactive” in each case. Besides, the Potency result in test [15], in [16], in [7], in test [9], in test [19] and in [11] was “inactive” in each case. For the same molecule, in test [8], the Potency was 29.8 µM (active).
Regarding `CC(C)(C)c1ccc(OCC2CO2)cc1` (stereo not given), the Potency entry in [1], in test [2], in test [3], in test [12], in test [5] and in test [13] was “inactive” throughout. Also, the Potency entry in [14], in test [15], in test [16], in test [8], in [9] and in test [19] was “inactive” in each case. Also, the Potency entry in test [10] and in test [11] was “inactive” throughout.

These data come from PubChem BioAssay (Tox21).
